Screens from PubChem BioAssay.
KAT2A inh – qHTS Assay for Inhibitors of GCN5L2. Histone acetyltransferase KAT2A (Homo sapiens), Q92830. GCN5L2 HAT assay, ThioGlo1 CoA-SH fluorescence. AID 504327, 2011. Potency, µM (series often up to 58.9 µM), for inactives: top-dose activity change, negative = inhibition, usual class: inhibitors. 0.21% of 390,000 active; also: % is scaled to controls: 0 for no effect and ±100 for the full control effect
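GCN5L2 (20 nM) in 50mM HEPES pH 7.5, 0.1mM EDTA, 0.01% Tween-20 preincubated 15 min with compounds at room temperature. Reaction started with H3(1-25) 75uM, acetyl-CoA 70uM, ThioGlo1 50uM; CoA-thiol fluorescence (Ex340/Em540) read at 0 and 20 min.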
Tb PFK inh-1 – qHTS Assay to Find Inhibitors of T. brucei phosphofructokinase; Potency, µM (top dose mostly 57.5 µM), inactives show top-dose activity, negative = inhibition, hits mostly inhibitors; T. brucei PFK, ADP-Glo luminescence; ATP-dependent 6-phosphofructokinase (Trypanosoma brucei brucei), O15648; 0.17% of 330,000 active; AID 485367, 2010;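 also: 0% = uninhibited 1x PFK enzyme wells and -100% = no-enzyme wells; nearly all actives have a fitted effect of over 60% in size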
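ADP-Glo luminescence quantified ADP after 45 min at room temperature, with 1.25 nM T. brucei PFK, 0.1 mM ATP and 0.5 mM fructose-6-phosphate in pH 8.0 TEA buffer. qHTS titrations up to 57 µM; curves classified by quality.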
USP2a block – qHTS Assay for Inhibitors of Ubiquitin-specific Protease USP2a Using CHOP2 as the Reporter; USP2 core, Ub-CHOP2 coupled fluorogenic reporter, 485/531; AID 463254, 2010; 0.01% of 330,000 active; Potency, µM (doses to about 38.3 µM), inactives show at the highest dose activity change, negative = inhibition, actives largely listed as inhibitors; Ubiquitin carboxyl-terminal hydrolase 2 (Homo sapiens), O75604;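 also: plate controls were DMSO wells for no effect and full inhibition by NEM control for full effect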
Target sequence (O75604 whole entry, looked up): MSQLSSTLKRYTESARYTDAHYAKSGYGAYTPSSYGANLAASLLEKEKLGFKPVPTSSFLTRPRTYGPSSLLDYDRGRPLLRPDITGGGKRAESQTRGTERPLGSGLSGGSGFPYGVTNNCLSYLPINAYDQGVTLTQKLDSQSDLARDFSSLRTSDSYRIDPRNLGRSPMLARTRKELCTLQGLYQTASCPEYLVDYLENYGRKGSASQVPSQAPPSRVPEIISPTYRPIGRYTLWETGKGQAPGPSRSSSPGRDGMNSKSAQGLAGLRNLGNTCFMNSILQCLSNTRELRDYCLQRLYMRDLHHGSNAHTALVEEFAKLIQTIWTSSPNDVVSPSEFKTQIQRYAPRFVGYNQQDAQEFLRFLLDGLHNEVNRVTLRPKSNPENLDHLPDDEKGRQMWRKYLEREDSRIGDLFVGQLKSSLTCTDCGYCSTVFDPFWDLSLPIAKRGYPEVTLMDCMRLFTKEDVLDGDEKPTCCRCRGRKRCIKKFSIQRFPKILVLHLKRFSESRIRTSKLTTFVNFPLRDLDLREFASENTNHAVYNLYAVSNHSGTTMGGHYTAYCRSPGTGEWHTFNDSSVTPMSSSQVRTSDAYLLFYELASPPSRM
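Cell-free coupled assay: 10nM USP2 core preincubated 30min RT with compound in Tris-HCl pH 8.0/CaCl2/CHAPS buffer, then 25nM Ub-CHOP2 and 25nM reporter substrate; fluorescence (Ex 485/Em 531) read after 60min RT, normalized to NEM inhibition, concentration-response curves fitted.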
PGK inhibitor – qHTS Assay to Find Inhibitors of Phosphoglycerate Kinase. Potency, µM (doses to about 57.5 µM), for the others: at the top dose activity change, negative = inhibition, usual class: inhibitors. PGK/GAPDH coupled, Kinase-Glo luminescence, 60 min. 0.043% of 380,000 active; also: % is scaled to controls: 0 for no effect and ±100 for the full control effect; nearly all actives have a fitted effect of over 60% in size
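Luminescent ATP detection (Kinase-Glo Plus) follows a 60-minute room-temperature incubation, with wells lacking PGK as controls. Buffer: 100 mM TEA (pH 7.6), 5 mM MgCl2, 0.01% Tween-20. Coupling enzyme GAPDH (100 nM final) supplies unstable 1,3-BPG in-well.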
GLS inh – qHTS for Inhibitors of Glutaminase (GLS); 0.21% of 410,000 active; GLS enzymatic activity, qHTS titration; AID 624170, 2012; Potency, µM (highest dose often 45.5 µM), without a hit: top-dose activity change, negative = inhibition, hits mostly inhibitors; also: % is scaled to controls: 0 for no effect and ±100 for the full control effect
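Coupled fluorescence readout: glutamate oxidase/HRP/Amplex Red detect glutamate formed by hKGA from L-glutamine (1 mM solution added). Buffer 45 mM KH2PO4 pH 8.2, 0.02% Tween-20; reads at t0 and 30 min RT.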
TbPFK ATP – Tb PFK orthogonal confirmatory assay using ATP depletion (Kinase-Glo Plus) as an alternative measure of Tb PFK activity: Hit Validation. shares compounds with Tb PFK inh-1. Tb PFK enzyme, ATP depletion, Kinase-Glo Plus luminescence. Potency, µM (series often up to 57.5 µM), inactives show top-dose inhibition. 47% of 1,100 active; calls by dose curve; also: nearly all actives have a fitted effect of over 60% in size
Tb PFK inh-2 – Inhibitors of T. brucei phosphofructokinase: Hit Validation. shares compounds with Tb PFK inh-1. purified T. brucei PFK, ADP-Glo luminescence, 45 min. Potency, µM (doses to about 57.5 µM), for the others: top-dose activity change, negative = inhibition, hits mostly inhibitors. 41% of 1,100 active;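 also: plate controls were full PFK enzyme control for no effect and no enzyme control for full effect; nearly all actives have a fitted effect of over 60% in size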
Active calls of the source: *; i = inactive; ? = inconclusive; nt = not tested or not shown; [ ] = dose if it differs, or a comment. A selection: hits, their analogues and other compounds. The true share with any hit is near 0.52%. Unless noted, calls follow the shape of the dose curve; as a rule, active = well fitted curve in the direction sought with a large enough effect; inconclusive = small, poorly fitted or top-dose-only effect, or another doubt; inactive = no such curve, though single readings can be large; an effect the other way counts as inactive or inconclusive. Potency is read from the fitted curve at half-maximal effect.

SMILES	KAT2A inh	Tb PFK inh-1	USP2a block	PGK inhibitor	GLS inh	TbPFK ATP	Tb PFK inh-2
O=P(NS(=O)(=O)c1ccccc1)(Oc1ccccc1)Oc1ccccc1	2.5%	0.2%	2.7%	-3.3%	41.2%	nt	nt
NS(=O)(=O)c1ccc(NC(=O)Nc2ccc(C(F)(F)F)cc2)cc1	-2.9%	?	3.6%	-4.6%	-6.2%	6.01µM*	13.5µM*
Cc1cc(NS(=O)(=O)c2ccc(NC(=O)COc3ccc(Cl)cc3Cl)cc2)no1	-22.5%	2.69µM*	3.8%	-2.1%	2.8%	1.51µM*	1.69µM*
CCN(CC)C(=S)Nc1ccc(Cl)c(Cl)c1	-1.1%	?	3.9%	-1.5%	-3.3%	14.4%	-1.3%
O=C(c1cc2cc([N+](=O)[O-])ccc2oc1=O)n1cccn1	-12.3%	?	2.2%	-12.2%	-0.3%	-1.3%	19.3%
CCOC(=O)C1=C(C)c2ccccc2N(C(=O)OC)C1(C)C(=O)OCC (configuration not stated)	?	?	-1.3%	-11.8%	-12.0%	21.3µM*	?
Cc1ccc(S(=O)(=O)N2CCOCC2)cc1C(=O)OCC(=O)Nc1ccc2[nH]c(=O)[nH]c2c1	-8.5%	?	2.7%	i	8.4%	?	?
O=C(O)c1ccc2c(c1)C(=O)/C(=C\c1ccco1)C2=O	-18.7%	?	2.6%	?	11.2µM*	16.9%	?
O=c1c2ccccc2nc(-c2ccco2)n1-c1cccnc1	-6.2%	1.6%	1.7%	i	-1.9%	nt	nt
C[C@@H]1CN([C@@H](C)CO)C(=O)CCCn2nncc2CO[C@H]1CN(C)C(=O)Nc1ccc(N2CCCCC2)cc1	nt	nt	nt	7.1%	11.1%	nt	nt
CC1CC[C@@]2(OC1)O[C@@H]1[C@@H](O)[C@H]3C4CC[C@H]5C[C@@H](O[C@@H]6O[C@H](CO)[C@H](O[C@@H]7O[C@H](CO)[C@@H](O)[C@H](O[C@@H]8OC[C@@H](O)[C@H](O)[C@H]8O)[C@H]7O[C@@H]7O[C@H](CO)[C@@H](O)[C@H](O[C@@H]8O[C@H](CO)[C@@H](O)[C@H](O)[C@H]8O)[C@H]7O)[C@H](O)[C@H]6O)[C@H](O)C[C@]5(C)C4CC[C@]3(C)[C@H]1[C@@H]2C (some centres not stated)	14.0%[0.501 µM]	nt	nt	nt	nt	nt	nt
CCCCCCCCCCCCCCCCn1cc[n+](CC(C)=O)c1	-3.0%	?	1.3%	-7.8%	?	-6.7%	-7.0%
OC[C@@H](O)[C@H]1O[C@@H]2OC(C(Cl)(Cl)Cl)O[C@H]2[C@H]1O (some centres not stated)	1.8%	nt	nt	nt	6.2%	nt	nt
Cc1ccc(S(=O)(=O)N(C(=O)c2ccncc2)c2ccc(OC(=O)c3ccncc3)c3ccccc23)cc1	-2.9%	16.9µM*	1.2%	-2.1%	-20.2%	2.39µM*	2.69µM*
CN1CN(c2cccc([N+](=O)[O-])c2)CN=C1N[N+](=O)[O-]	-6.8%	26.9µM*	3.8%	3.2%	1.5%	?	?
O=C1SC(SCc2ccccc2)=N/C1=C\c1ccc(C(=O)O)cc1	-6.2%	?	-1.7%	-5.9%	-23.0%	-17.6%	?
Cc1nc(Cc2nnc(SCC(=O)N3CCN(c4ccc(O)cc4)CC3)o2)cs1	-11.0%	?	1.6%	-3.5%	-0.6%	?	?
C=C(C)C(=O)Nc1ccc2c(c1)OCCOCCOCCO2	1.5%	10.7µM*	1.7%	?	5.4%	0.536µM*	0.675µM*
COC(=O)C1CCN(C(=O)c2cc(-c3ccco3)nc3ccccc23)CC1	8.91µM*	2.69µM*	?	?	?	?	-25.5%
COc1ccc2nc(NC(=O)c3ccccc3O)sc2c1	?	?	2.0%	4.6%	14.5%	-30.5%	?
C=CCN1CCc2cccc3c2[C@H]1Cc1ccc(O)c(O)c1-3	?	?	-1.1%	-6.1%	?	6.01µM*	6.01µM*
Oc1ccc(/C=N/NC(=S)Nc2cccnc2)c(O)c1O	-9.0%	?	0.9%	-9.5%	4.47µM*	3.01µM*	7.57µM*
Cc1cc(NS(=O)(=O)c2ccc(NC(=O)COc3ccc(Cl)c(C)c3)cc2)no1	-6.7%	12µM*	-0.1%	-8.2%	-0.5%	5.36µM*	13.5µM*
Cc1cc(OC(F)F)ccc1NC(=O)Nc1ccc([N+](=O)[O-])cc1	6.5%	?	1.7%	i	2.0%	?	?
c1ccc2c(c1)c1cc[n+]2CCCCC[n+]2ccc(c3ccccc32)NCCCCCN1	0.4%	nt	nt	nt	nt	nt	nt
SMILES	KAT2A inh	Tb PFK inh-1	USP2a block	PGK inhibitor	GLS inh	TbPFK ATP	Tb PFK inh-2
CCC(N)CCc1c[nH]c2ccccc12 (configuration not stated)	nt	nt	nt	nt	52.2%[99.4 µM]	nt	nt
COc1ccc(OC)c(C[C@H](C)N)c1	nt	nt	nt	nt	-5.0%[99.4 µM]	nt	nt
O=C(C(=O)N1CCOCC1)c1cn(CC(=O)N2CCc3ccccc3C2)c2ccccc12	1.8%	?	3.1%	-0.2%	2.2%	?	?
CC(C)Oc1ccc(CNC(=O)Oc2ccccc2)cc1	?	0.7%	1.7%	-1.6%	9.5%	nt	nt
Cc1ccc(NC(=O)Nc2ccc(S(N)(=O)=O)cc2)cc1	-3.5%	21.3µM*	1.1%	-2.9%	-4.2%	13.5µM*	?
Cc1cc(C)nc(SCc2nnc(SCc3ccc([N+](=O)[O-])cc3)n2Cc2ccco2)n1	-0.3%	?	3.5%	-4.4%	2.8%	10.7µM*	15.1µM*
O=C1Nc2ccccc2C2(CCN(CCc3ccc(C(F)(F)F)cc3)CC2)O1	31.9%	nt	nt	nt	nt	nt	nt
O=[N+]([O-])c1ccccc1CCl	-14.1%	-1.0%	-0.3%	i	6.3%	nt	nt
Nc1ccc(Cl)c(Cl)c1	nt	nt	nt	4.0%	0.0%	nt	nt
CC1(C)C(C(Cl)Cl)C2(Cl)C(Cl)C(Cl)C1(Cl)C2(Cl)Cl (configuration not stated)	3.0%	nt	nt	nt	nt	nt	nt
CCn1cc(C(=O)NCc2ccco2)c(=O)c2cc(F)c(N3CCN(C(=O)c4ccco4)CC3)cc21	-17.0%	9.53µM*	0.5%	4.5%	7.6%	?	?
CCCN1CCc2cc(O)cc3c2C1Cc1ccc(O)c(O)c1-3 (configuration not stated)	-9.9%	nt	nt	nt	nt	nt	nt
CC(=O)OC1CC2C(C)(C)C(O)C=C[C@@]2(C)C2CC[C@]3(C)C(=CC(=O)OC3c3ccoc3)[C@]12C (some centres not stated)	-16.3%	nt	nt	nt	nt	nt	nt
C[N+]1(CCF)[C@@H]2CC[C@@H]1CC(OC(=O)C(O)(c1ccccc1)c1ccccc1)C2 (some centres not stated)	nt	nt	nt	nt	12.6%	nt	nt
C=CCC1=C(C)C(OC(=O)C2C(C=C(C)C)C2(C)C)CC1=O (configuration not stated)	nt	nt	nt	nt	-13.6%[99.4 µM]	nt	nt
OCCN1CCN(C(=S)c2ccc(Cl)c(Cl)c2)CC1	-14.6%	19µM*	-0.1%	i	-21.5%	5.36µM*	13.5µM*
